{"source": "PubChem BioAssay (EPA / NIEHS)", "key": {"[1]": {"assay": "CCTE_Mundy_HCI_Cortical_Synap_Neur_Matur_SynapseCount: CCTE's Synaptogenesis and Neurite Maturation Assay in rat cortical cells for Synapse Count, Mundy Lab (AID 2284218)", "procedure,_shortened": "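Read-out: synapse number per neuron, automated high-content imaging of fixed cells immunostained for MAP2 and synaptophysin plus Hoechst nuclei. Rat primary cortical cultures, AraC at DIV 5, chemical dosing DIV 7–12. Positive-direction fit relative to DMSO.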"}, "[2]": {"assay": "CCTE_Mundy_HCI_hN2_NOG_NeuriteCount: CCTE's Neurite Outgrowth Assay in human hN2 cells for Neurite Count, Mundy Lab (AID 2284219; active = hit-call score of the fitted dose curve at least 0.9, where 1 is the maximum)", "procedure,_shortened": "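In this morphology assay, hNP1-derived neurons received test chemical 2 h post-plating and were fixed two days later in warm paraformaldehyde/sucrose containing Hoechst 33342. Neurites, labelled by rabbit anti-βIII-tubulin (1:800) and Alexa Fluor-488 (1:500), were counted automatically.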"}, "[3]": {"assay": "CCTE_Mundy_HCI_hN2_NOG_NeuriteLength: CCTE's Neurite Outgrowth Assay in human hN2 cells for Neurite Length, Mundy Lab (AID 2284220; active = hit-call score of the fitted dose curve at least 0.9, where 1 is the maximum)", "procedure,_shortened": "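Using βIII-tubulin immunofluorescence and Hoechst nuclear counterstain, this component quantifies neurite length in hNP1-derived neurons.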"}, "[4]": {"assay": "CCTE_Mundy_HCI_hN2_NOG_NeuronCount: CCTE's Neurite Outgrowth Assay in human hN2 cells for Neuron Count, Mundy Lab (AID 2284221; active = hit-call score of the fitted dose curve at least 0.9, where 1 is the maximum)", "procedure,_shortened": "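Read-out is the number of betaIII-tubulin-positive neurons imaged by automated high-content analysis, with DMSO as negative control.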"}, "[5]": {"assay": "CCTE_Mundy_HCI_Cortical_Synap_Neur_Matur_CellBodySpotCount: CCTE's Synaptogenesis and Neurite Maturation Assay in rat cortical cells for Cell Body Spot Count, Mundy Lab (AID 2284223)", "procedure,_shortened": "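Rat primary cortical cultures received AraC at DIV 5 to arrest glia, were dosed with chemical at DIV 7 with media change, and were fixed at DIV 12 (288.33 h). Synaptophysin puncta on MAP2-positive cell bodies per neuron were counted by high-content imaging versus DMSO.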"}, "[6]": {"assay": "BSK_BT_PBMCCytotoxicity: PBMC Cytotoxicity Assessment in the BioMAP Diversity Plus: BT Assay (AID 2284225);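 also: PBMC viability measured by Alamar Blue dye reduction fluorescence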", "settings": "primary human B cells with PBMC", "procedure,_shortened": "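Primary human co-culture of B cells and PBMC, pre-dosed 1 h then activated with SEB and TSST-1. Cytotoxicity is taken from Alamar Blue dye reduction, added for 6 h at the end of a 90 h incubation.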"}, "[7]": {"read-out": "Secreted IgG (sIgG), gene 3500", "assay": "BSK_BT_sIgG: BioMAP Diversity Plus: BT Assay for Secreted IgG (sIgG) Biomarker Activity (AID 2284226)", "settings": "primary human B cells with PBMC", "procedure,_shortened": "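Human B cell/PBMC co-culture; compound exposure 24 h; sIgG by ELISA; gain-of-signal fit vs DMSO baseline.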"}, "[8]": {"assay": "TAMU_PeakParms_SingleDonor1434_Chronotropy: Texas A&M University (TAMU) 1.5-hr Human Induced Pluripotent Stem Cell (iPSC)-derived Cardiomyocytes Calcium (Ca+2) Flux Assay for Cardiotoxicity: Chronotropy (changes in peak frequency) (AID 2284217)", "settings": "actives raise or lower the signal", "experimental": "TAMU_PeakParms is a cell-based, multiplexed-readout assay that uses iPSC-derived cardiomyocytes with measurements taken at 1.5 hours after chemical dosing in a microplate: 384-well plate.TAMU_PeakParms_SingleDonor1434_Chronotopy is a phenotype derived from the peak.freq.avg parameter and uses an EC05 as its POD (5% increase in beat rate, compared to controls). Peak.Freq.Avg measures the average peak frequency, in beats per second, using Fluorescence intensity as a functional reporter from Calcium (Ca+2) flux assay technology. Before modeling, data is preprocessed to remove data points where there is a cessation of beating (where peak.freq.avg equals 0) to ensure the capture of the upwards response that isn't confounded by the drop in beat rate at higher concentrations and to ensure the drop in beat rate is captured before asystole, which is captured elsewhere.Data from the assay component TAMU_PeakParms_SingleDonor1434_Chronotropy was analyzed into 1 assay endpoint. This assay endpoint, TAMU_PeakParms_SingleDonor1434_Chronotropy_Negative, was analyzed with bidirectional fitting relative to DMSO as the negative control and baseline of activity. Using a type of functional reporter, gain or loss-of-signal activity can be used to understand changes in the cardiac function. […]"}, "[9]": {"assay": "CCTE_Mundy_HCI_hNP1_Pro_ResponderAvgInten: CCTE's Proliferation Assay in human neuroprogenitor cells, Mundy Lab (AID 2284224; active = hit-call score of the fitted dose curve at least 0.9, where 1 is the maximum;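 also: human neural progenitor cells hNP1 derived from WA09 embryonic stem cells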)", "procedure,_shortened": "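Human neuroprogenitors (hNP1, WA09 lineage) receive test chemical after 40 to 44 hours of attachment. A four-hour BrdU pulse begins twenty hours later, followed by fixation and high content imaging; signal is referenced to DMSO controls.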"}, "[10]": {"assay": "CCTE_Mundy_HCI_Cortical_Synap_Neur_Matur_NeuriteCount: CCTE's Synaptogenesis and Neurite Maturation Assay in rat cortical cells for Neurite Count, Mundy Lab (AID 2284222)", "procedure,_shortened": "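Primary rat cortical cells were plated, treated with AraC at DIV 5, then exposed to chemicals from DIV 7 through DIV 12. After fixation and immunostaining for MAP2 and synaptophysin, imaging quantified neurites, with DMSO as the negative control.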"}}, "note": "Several values for one entry are separate records, joined by “and”; a condition that tells them apart may be missing. Equal values may be shown once. Results filed as inconclusive are left out. A structure can be active in one record and inactive in another. Activity calls are given as the source filed them. The calls were made as follows, unless noted: active = hit-call score of the fitted dose curve at least 0.9, where 1 is the maximum; inactive = score below 0.9.", "data": [{"smiles": "O=C(CCCN1CCC(O)(c2ccc(Cl)cc2)CC1)c1ccc(F)cc1", "values": [{"measurement": "AC50", "setting": "[1]", "result": "18.4 µM (active)"}, {"measurement": "AC50", "setting": "[2]", "result": "37.9 µM (active)"}, {"measurement": "AC50", "setting": "[3]", "result": "22.4 µM (active)"}, {"measurement": "AC50", "setting": "[4]", "result": "20.3 µM (active)"}, {"measurement": "outcome", "setting": "[5]", "result": "inactive"}]}, {"smiles": "COC1=CC(=O)C[C@@H](C)[C@]12Oc1c(Cl)c(OC)cc(OC)c1C2=O", "values": [{"measurement": "outcome", "setting": "[6]", "result": "inactive"}, {"measurement": "AC50", "setting": "[7]", "result": "30.9 µM (active)"}]}, {"smiles": "O=C(O)CCC(F)(F)C(F)(F)C(F)(F)C(F)(F)C(F)(F)C(F)(F)F", "values": [{"measurement": "AC50", "setting": "[6]", "result": "23.6 µM (active)"}, {"measurement": "outcome", "setting": "[6]", "result": "inactive"}, {"measurement": "AC50", "setting": "[7]", "result": "14 µM (active) and 36.7 µM (active)"}, {"measurement": "outcome", "setting": "[7]", "result": "inactive"}]}, {"smiles": "O=S(=O)(O)C(F)(F)C(F)(F)C(F)(F)C(F)(F)C(F)(F)C(F)(F)C(F)(F)C(F)(F)C(F)(F)C(F)(F)F", "values": [{"measurement": "outcome", "setting": "[6]", "result": "inactive"}, {"measurement": "outcome", "setting": "[7]", "result": "inactive"}]}, {"smiles": "O=P(O)(O)CCC(F)(F)C(F)(F)C(F)(F)C(F)(F)C(F)(F)C(F)(F)F", "values": [{"measurement": "AC50", "setting": "[6]", "result": "12.2 µM (active)"}, {"measurement": "outcome", "setting": "[6]", "result": "inactive"}, {"measurement": "outcome", "setting": "[7]", "result": "inactive"}]}, {"smiles": "CC[N+](CC)(CC)Cc1ccccc1", "values": [{"measurement": "outcome", "setting": "[6]", "result": "inactive"}, {"measurement": "outcome", "setting": "[7]", "result": "inactive"}]}, {"smiles": "CCCCC(CC)C(=O)OCCOCCOCCOCCOC(=O)C(CC)CCCC", "note": "(stereo unspecified)", "values": [{"measurement": "outcome", "setting": "[6]", "result": "inactive"}, {"measurement": "AC50", "setting": "[7]", "result": "25.2 µM (active)"}]}, {"smiles": "O=C1NS(=O)(=O)c2ccccc21", "values": [{"measurement": "outcome", "setting": "[8]", "result": "inactive"}, {"measurement": "outcome", "setting": "[1]", "result": "inactive"}, {"measurement": "outcome", "setting": "[2]", "result": "inactive"}, {"measurement": "outcome", "setting": "[3]", "result": "inactive"}, {"measurement": "outcome", "setting": "[5]", "result": "inactive"}, {"measurement": "outcome", "setting": "[9]", "result": "inactive"}]}, {"smiles": "CC(C)c1c(C(=O)Nc2ccccc2)c(-c2ccccc2)c(-c2ccc(F)cc2)n1CC[C@@H](O)C[C@@H](O)CC(=O)O", "values": [{"measurement": "AC50", "setting": "[1]", "result": "3.58 µM (active)"}, {"measurement": "AC50", "setting": "[10]", "result": "3.35 µM (active)"}, {"measurement": "AC50", "setting": "[5]", "result": "4.68 µM (active)"}, {"measurement": "outcome", "setting": "[9]", "result": "inactive"}]}, {"smiles": "CC(=O)Nc1ccc(O)cc1", "values": [{"measurement": "outcome", "setting": "[8]", "result": "inactive"}, {"measurement": "outcome", "setting": "[1]", "result": "inactive"}, {"measurement": "outcome", "setting": "[2]", "result": "inactive"}, {"measurement": "outcome", "setting": "[3]", "result": "inactive"}, {"measurement": "outcome", "setting": "[5]", "result": "inactive"}, {"measurement": "outcome", "setting": "[9]", "result": "inactive"}]}]}
